KCNQ2 enhance – enhances the rat KCNQ2 potassium channel; O88943; CHO-K1 KCNQ2, FluxOR thallium flux fluorescence; stronger effect = higher value; B-score at 10 µM; 310,000 tested, 0.54% active;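 active = fluorescence ratio B-score at least 3 SD of library B-scores, with initial fluorescence B-score within 3 of them, cut at about 5.3 in these data; same plate scores as AID 2156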;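 also: B-score of peak minus minimum over baseline fluorescence ratio after K+ and Tl+ stimulus; positive B-score means potentiation of KCNQ2 with more thallium influx and brighter signal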
KCNQ2 block – inhibitors of rat KCNQ2 potassium channel; CHO-K1 KCNQ2, FluxOR thallium flux, 20 min; stronger effect = lower value; 310,000 tested, 1.1% active; B-score at 10 µM;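 active = fluorescence ratio B-score at most minus 3 library SDs, with starting brightness B-score within 2 library SDs, cut at about -5.5 in these data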
Numbers without * were called inactive. Only some compounds are listed: those with a hit (about 1.6% of all), similar ones and a draw of the others.

What do the screens show for `CC(=O)c1ccc(NC(=O)Cn2c3ccccc3c3nc(=O)cc(C)n32)cc1`?
KCNQ2 enhance: 1.3; KCNQ2 block: inactive

Results for Cc1oc(-c2nc3ccccc3n2C)cc1C(=O)c1ccccc1 ?
KCNQ2 enhance: -6.6; KCNQ2 block: -6.6*

What do the screens show for `O=C(NC1CCCC1)C1CCN(C(=O)c2ccc(Cl)cc2Cl)CC1`?
KCNQ2 block: inactive

What do the screens show for `O=C(CCN1CCN(C(=O)c2ccccc2)CC1)c1ccc(Br)cc1`?
KCNQ2 enhance: -9; KCNQ2 block: -9*

How did CCOC(=O)c1sc(NC(=O)c2ccncc2)c(C#N)c1C do in these assays?
KCNQ2 enhance: 0.3; KCNQ2 block: inactive

How did Cc1cc(C)c2sc(N(CCCN(C)C)C(=O)c3ccc(S(=O)(=O)N4CCc5ccccc5C4)cc3)nc2c1 do in these assays?
KCNQ2 block: inactive

How did Cc1ccc(Oc2cc(C)nc(-c3ccccc3O)n2)cc1 do in these assays?
KCNQ2 block: inactive

What do the screens show for `CCOc1ccc(CN2CCN(CC3CC3)CC2CCO)cc1` (stereo not given)?
KCNQ2 enhance: 0.2; KCNQ2 block: inactive

Results for Cc1ccc(C2OC3=C(C(=O)CC(C)(C)C3)C(N)=C2C#N)o1 (stereo not given) ?
KCNQ2 enhance: 5.3*; KCNQ2 block: inactive

Results for Cn1c2ccccc2c(=O)c2ccc(C#CC3(N)CCCCC3)cc21 ?
KCNQ2 enhance: -7.3; KCNQ2 block: -7.3*

What do the screens show for `COC(=O)c1ccc(CNCC(O)COc2ccc(-c3ccccc3)cc2)cc1` (stereo not given)?
KCNQ2 block: inactive

What do the screens show for `CCOC(=O)CSc1nnc(CNc2cccc(Cl)c2)n1-c1ccccc1`?
KCNQ2 enhance: -6.4; KCNQ2 block: -6.4*

How did Cc1nn(C)cc1S(=O)(=O)NCc1ccc2c(c1)OCO2 do in these assays?
KCNQ2 enhance: 0.69; KCNQ2 block: inactive

Results for Cc1ccc2c(CN3CCCCC3C)cc(=O)oc2c1 (stereo not given) ?
KCNQ2 enhance: 0.02; KCNQ2 block: inactive

Results for O=C(O)c1cnc(-c2ccccc2)nc1Oc1ccccc1 ?
KCNQ2 block: inactive

Results for CC(C)Cn1cc(C(=O)N2CCOCC2)c2c3ccccc3n(C)c2c1=O ?
KCNQ2 block: inactive

Results for O=S(=O)(c1ccc(OC(F)(F)F)cc1)N1CCCC(c2ccccc2)C1 (stereo not given) ?
KCNQ2 enhance: -5.7; KCNQ2 block: -5.7*

How did O=C(Cn1cc(C(=O)C(F)(F)F)c2cc(Br)ccc21)N1CCOCC1 do in these assays?
KCNQ2 enhance: 1.7; KCNQ2 block: inactive

Results for CCCCn1c(N)c(N(CC(C)C)C(=O)c2oc3ccc(Br)cc3c2C)c(=O)[nH]c1=O ?
KCNQ2 block: inactive

What do the screens show for `CCNc1ccc(C(=O)NN=C2CCCC2)cc1[N+](=O)[O-]`?
KCNQ2 block: inactive

How did Cn1c(=O)c(=O)n(C)c2cc(N3CCCCC3)c(NS(=O)(=O)c3ccc([N+](=O)[O-])cc3)cc21 do in these assays?
KCNQ2 enhance: 0.67; KCNQ2 block: inactive

Results for Cc1ccccc1OCc1nnc(SCC(=O)NCc2ccccc2)n1C ?
KCNQ2 block: inactive

How did Cc1cc(Nc2ccccc2)n(-c2cccc(Cl)c2)n1 do in these assays?
KCNQ2 enhance: -6; KCNQ2 block: -6*

What do the screens show for `COc1cccc(N2CCN(C(=O)c3cc4ccc(OC)cc4[nH]3)CC2)c1`?
KCNQ2 enhance: 1.2; KCNQ2 block: inactive

How did CC(NC(=O)CC12CC3CC(CC(C3)C1)C2)C(=O)O (stereo not given) do in these assays?
KCNQ2 enhance: 1.2; KCNQ2 block: inactive

What do the screens show for `Cc1ccccc1OCC(=O)Nc1ccccc1-c1ccccc1NC(=O)COc1ccccc1C`?
KCNQ2 enhance: -5.6; KCNQ2 block: -5.6*

Results for O=C(Oc1c(CN2CCOCC2)cc(Cl)c2cccnc12)c1cccs1 ?
KCNQ2 block: inactive

What do the screens show for `O=C(NC(=S)NCc1ccccc1)c1ccccc1F`?
KCNQ2 enhance: 0.78; KCNQ2 block: inactive

How did COc1c[nH]n(-c2ccccc2)c(=O)c1=O do in these assays?
KCNQ2 enhance: 0.35; KCNQ2 block: inactive

How did C=CCn1c(COc2cccc(C)c2)nnc1SCn1nnc2ccccc2c1=O do in these assays?
KCNQ2 block: inactive

Results for O=C(Cn1sc2ccccc2c1=O)N1CCN(C(=O)c2ccco2)CC1 ?
KCNQ2 enhance: 0.37; KCNQ2 block: inactive

How did Cc1ccc(S(=O)(=O)N2CCN(C(=O)c3ccnn3C)CC2)cc1C do in these assays?
KCNQ2 enhance: 0.19; KCNQ2 block: inactive

Results for Cn1c(SCC(=O)Nc2cccc(F)c2)nc2c(c1=O)SCC2 ?
KCNQ2 enhance: 0.37; KCNQ2 block: inactive
